Test results published in PubChem BioAssay (EPA / NIEHS).
Values joined by “and” are separate entries in the source; they are usually repeats but may differ in a detail not shown here. Equal entries are not always repeated. Inconclusive results are not listed. A structure can be active in one record and inactive in another. Active and inactive are the calls of the source. Rule for the calls, unless noted: active = hit-call score of the fitted dose curve at least 0.9, where 1 is the maximum; inconclusive = response in the unintended direction; inactive = score below 0.9.

Assays:
[1] = read-out: Intercellular Adhesion Molecule 1 (ICAM1), ICAM1 (gene 3383); test: BSK_3C_ICAM1: BioMAP Diversity Plus: 3C Assay for Intercellular Adhesion Molecule 1 (ICAM1) Biomarker Activity (AID 2283003; active = hit-call score of the fitted dose curve at least 0.9, where 1 is the maximum; inactive = score below 0.9); conditions: primary human endothelial cells (HUVEC); actives raise or lower the signal
Outline: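 Chemicals are dosed onto primary human umbilical vein endothelium (3C system). After 24 h, ICAM-1 is measured by ELISA, and responses are fitted bidirectionally relative to DMSO.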

[2] = BSK_3C_Proliferation: Cell Proliferation Assessment in the BioMAP Diversity Plus: 3C Assay (AID 2283006; active = hit-call score of the fitted dose curve at least 0.9, where 1 is the maximum; inactive = score below 0.9;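 for AC50: potency may reflect either rise or fall in cell number versus DMSO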); conditions: primary human endothelial cells (HUVEC)
Outline: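 Cells (human umbilical vein endothelial, sub-confluent) receive test chemical; after 48 h they are fixed in 10% trichloroacetic acid, stained with 0.1% SRB and read at 560 nm. Activity is referenced to DMSO, fitting increases and decreases.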

[3] = target: Peroxisome proliferator-activated receptor gamma (Homo sapiens) (UniProt P37231); test: ATG_PPARg_TRANS: Attagene TRANS-FACTORIAL HepG2 Assay for human Peroxisome Proliferator-activated Receptor-gamma (PPARg) (AID 2283007)
Sequence of Peroxisome proliferator-activated receptor gamma (Homo sapiens) (P37231 whole entry, looked up, the tested form may be a part): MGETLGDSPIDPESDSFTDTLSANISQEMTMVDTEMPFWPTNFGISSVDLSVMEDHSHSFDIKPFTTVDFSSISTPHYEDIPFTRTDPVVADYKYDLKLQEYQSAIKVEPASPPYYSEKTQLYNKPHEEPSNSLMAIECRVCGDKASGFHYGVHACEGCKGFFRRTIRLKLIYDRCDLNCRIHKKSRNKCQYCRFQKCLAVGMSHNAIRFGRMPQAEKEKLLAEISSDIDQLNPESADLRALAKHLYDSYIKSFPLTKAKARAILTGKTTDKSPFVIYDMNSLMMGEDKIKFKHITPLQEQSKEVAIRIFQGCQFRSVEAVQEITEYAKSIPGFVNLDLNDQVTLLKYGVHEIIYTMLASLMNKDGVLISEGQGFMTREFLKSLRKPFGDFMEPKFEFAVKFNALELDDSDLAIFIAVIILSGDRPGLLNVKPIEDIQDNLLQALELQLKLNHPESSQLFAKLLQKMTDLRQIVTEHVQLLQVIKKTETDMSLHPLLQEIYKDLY
Outline: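 HepG2 cells transiently transfected with multiplexed GAL4-UAS reporter units and exogenous chimeric NR-Gal4 proteins; reporter mRNA quantified after 24 h compound exposure by RT-PCR, fluorescent labelling, HpaI digestion and capillary electrophoresis; gain-of-signal fitted versus DMSO baseline.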

[4] = target: Nuclear receptor subfamily 1 group I member 2 (Homo sapiens) (UniProt O75469); test: ATG_PXR_TRANS: Attagene TRANS-FACTORIAL HepG2 Assay for human Pregnane X Receptor (PXR) (AID 2283008)
Outline: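 Multiplexed TRANS reporter panel in HepG2; this component tracks PXR-Gal4-driven reporter mRNA after 24 h dosing, measured by RT-PCR with capillary electrophoresis fluorescence, fitted against DMSO.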

[5] = target: Retinoic acid receptor RXR-alpha (Homo sapiens) (UniProt P19793); test: ATG_RXRa_TRANS: Attagene TRANS-FACTORIAL HepG2 Assay for human Retinoid X Receptor alpha (RXRa) (AID 2283012)
Sequence of Retinoic acid receptor RXR-alpha (Homo sapiens) (P19793 whole entry, looked up, the tested form may be a part): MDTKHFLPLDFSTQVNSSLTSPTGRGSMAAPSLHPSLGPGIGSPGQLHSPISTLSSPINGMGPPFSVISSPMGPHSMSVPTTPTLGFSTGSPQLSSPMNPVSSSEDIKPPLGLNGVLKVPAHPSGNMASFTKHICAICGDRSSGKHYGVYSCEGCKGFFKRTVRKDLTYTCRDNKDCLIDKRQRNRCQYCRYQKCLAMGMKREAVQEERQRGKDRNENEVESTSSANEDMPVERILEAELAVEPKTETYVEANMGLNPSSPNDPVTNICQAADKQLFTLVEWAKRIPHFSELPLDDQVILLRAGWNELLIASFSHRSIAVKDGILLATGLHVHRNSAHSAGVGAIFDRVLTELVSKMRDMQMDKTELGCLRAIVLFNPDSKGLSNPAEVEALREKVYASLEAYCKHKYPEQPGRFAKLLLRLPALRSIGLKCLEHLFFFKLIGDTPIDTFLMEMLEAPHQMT
Outline: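 Measures exogenous chimeric NR-GAL4 activity in transfected HepG2 liver cells after 24 h of dosing. Induced reporter mRNA was detected by RT-PCR with capillary electrophoresis, and gain of signal was analysed against DMSO.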

[6] = target: human Retinoid X Receptor beta (RXRb), RXRB (gene 6257) (UniProt P28702); test: ATG_RXRb_TRANS: Attagene TRANS-FACTORIAL HepG2 Assay for human Retinoid X Receptor beta (RXRb) (AID 2283013)
Sequence of human Retinoid X Receptor beta (RXRb), RXRB (gene 6257) (P28702 whole entry, looked up, the tested form may be a part): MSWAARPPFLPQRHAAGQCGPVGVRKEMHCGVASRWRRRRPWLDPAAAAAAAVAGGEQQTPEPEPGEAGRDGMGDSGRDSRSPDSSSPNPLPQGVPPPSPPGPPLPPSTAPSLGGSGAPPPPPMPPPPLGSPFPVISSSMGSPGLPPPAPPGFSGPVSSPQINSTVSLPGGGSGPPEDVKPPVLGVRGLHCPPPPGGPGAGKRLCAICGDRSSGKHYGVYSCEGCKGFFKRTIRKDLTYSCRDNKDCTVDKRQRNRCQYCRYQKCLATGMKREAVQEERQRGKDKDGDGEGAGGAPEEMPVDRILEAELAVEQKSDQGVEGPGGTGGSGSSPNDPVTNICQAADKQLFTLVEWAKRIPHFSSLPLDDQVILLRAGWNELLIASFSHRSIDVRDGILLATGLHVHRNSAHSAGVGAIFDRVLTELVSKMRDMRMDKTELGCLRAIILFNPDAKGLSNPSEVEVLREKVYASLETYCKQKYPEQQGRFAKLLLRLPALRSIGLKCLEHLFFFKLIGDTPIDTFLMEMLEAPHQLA
Outline: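 Chimeric receptor-Gal4 activity was assessed in transiently transfected human HepG2 cells after 24 h exposure. Transcripts from GAL4-UAS reporters were quantified by fluorescent RT-PCR and capillary electrophoresis, with DMSO as negative control and baseline.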

[7] = read-out: E-selectin (Homo sapiens) (UniProt P16581); test: BSK_3C_Eselectin: BioMAP Diversity Plus: 3C Assay for Eselectin Biomarker Activity (AID 2283015; active = hit-call score of the fitted dose curve at least 0.9, where 1 is the maximum; inactive = score below 0.9); conditions: primary human endothelial cells (HUVEC); actives raise or lower the signal
Outline: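 Human vascular endothelium from umbilical vein is exposed to test chemicals for 24 h. E-selectin levels are read by ELISA and compared with DMSO controls.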

[8] = read-out: Interleukin-1 alpha (IL1a), IL1A (gene 3552); test: BSK_BE3C_IL1a: BioMAP Diversity Plus: BE3C Assay for Interleukin-1 alpha (IL1a) Biomarker Activity (AID 2283016; active = hit-call score of the fitted dose curve at least 0.9, where 1 is the maximum; inactive = score below 0.9); conditions: primary human bronchial epithelial cells; actives raise or lower the signal
Outline: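 Signal from IL-1a ELISA, taken 24 h after chemical dosing of human bronchial epithelial cells, is compared with DMSO as baseline using bidirectional curve fitting.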

[9] = read-out: Monocyte Chemoattractant Protein-1 (MCP1), CCL2 (gene 6347); test: BSK_3C_MCP1: BioMAP Diversity Plus: 3C Assay for Monocyte Chemoattractant Protein-1 (MCP1) Biomarker Activity (AID 2283017; active = hit-call score of the fitted dose curve at least 0.9, where 1 is the maximum; inactive = score below 0.9); conditions: primary human endothelial cells (HUVEC); actives raise or lower the signal
Outline: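 Endothelial cells from human umbilical vein are dosed with chemical, cultured 24 h, then assayed for MCP-1 by ELISA; both increases and decreases are modelled against DMSO controls.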

[10] = read-out: Monocyte Chemoattractant Protein-1 (MCP1), CCL2 (gene 6347); test: BSK_4H_MCP1: BioMAP Diversity Plus: 4H Assay for Monocyte Chemoattractant Protein-1 (MCP1) Biomarker Activity (AID 2283018; active = hit-call score of the fitted dose curve at least 0.9, where 1 is the maximum; inactive = score below 0.9); conditions: primary human endothelial cells (HUVEC); actives raise or lower the signal
Outline: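 Endothelial cells from umbilical vein were treated with test chemical, then after 24 h MCP-1 levels were quantified by ELISA; endpoint values came from bidirectional fitting with DMSO as baseline of activity.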

[11] = read-out: Human Leukocyte Antigen - DR isotype (HLADR), HLA-DRA (gene 3122); test: BSK_3C_HLADR: BioMAP Diversity Plus: 3C Assay for Human Leukocyte Antigen - DR isotype (HLADR) Biomarker Activity (AID 2283019; active = hit-call score of the fitted dose curve at least 0.9, where 1 is the maximum; inactive = score below 0.9); conditions: primary human endothelial cells (HUVEC); actives raise or lower the signal
Outline: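 Endothelial cells from human umbilical vein are treated with test chemical; after 24 h, HLA-DR levels are measured by ELISA. Data are fitted in both directions using DMSO as the baseline.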

[12] = read-out: Interleukin-8 (IL8), CXCL8 (gene 3576); test: BSK_3C_IL8: BioMAP Diversity Plus: 3C Assay for Interleukin-8 (IL8) Biomarker Activity (AID 2283020; active = hit-call score of the fitted dose curve at least 0.9, where 1 is the maximum; inactive = score below 0.9); conditions: primary human endothelial cells (HUVEC); actives raise or lower the signal
Outline: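 Endothelial primary cells of human umbilical vein origin are dosed with chemical; after 24 h the IL-8 biomarker is measured by ELISA, and concentration–response is fitted in both directions versus DMSO.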

[13] = read-out: Monokine induced gamma interferon (MIG), CXCL9 (gene 4283); test: BSK_3C_MIG: BioMAP Diversity Plus: 3C Assay for Monokine induced gamma interferon (MIG) Biomarker Activity (AID 2283021; active = hit-call score of the fitted dose curve at least 0.9, where 1 is the maximum; inactive = score below 0.9); conditions: primary human endothelial cells (HUVEC); actives raise or lower the signal
Outline: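 Endothelial primary cells (human umbilical vein) are dosed with test chemical in the 3C system. MIG levels are measured by ELISA at 24 h and fitted in both directions relative to DMSO.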

[14] = target: human RAR-related Orphan Receptor beta (RORb), RORB (gene 6096) (UniProt Q92753); test: ATG_RORb_TRANS: Attagene TRANS-FACTORIAL HepG2 Assay for human RAR-related Orphan Receptor beta (RORb) (AID 2283010)
Sequence of human RAR-related Orphan Receptor beta (RORb), RORB (gene 6096) (Q92753 whole entry, looked up, the tested form may be a part): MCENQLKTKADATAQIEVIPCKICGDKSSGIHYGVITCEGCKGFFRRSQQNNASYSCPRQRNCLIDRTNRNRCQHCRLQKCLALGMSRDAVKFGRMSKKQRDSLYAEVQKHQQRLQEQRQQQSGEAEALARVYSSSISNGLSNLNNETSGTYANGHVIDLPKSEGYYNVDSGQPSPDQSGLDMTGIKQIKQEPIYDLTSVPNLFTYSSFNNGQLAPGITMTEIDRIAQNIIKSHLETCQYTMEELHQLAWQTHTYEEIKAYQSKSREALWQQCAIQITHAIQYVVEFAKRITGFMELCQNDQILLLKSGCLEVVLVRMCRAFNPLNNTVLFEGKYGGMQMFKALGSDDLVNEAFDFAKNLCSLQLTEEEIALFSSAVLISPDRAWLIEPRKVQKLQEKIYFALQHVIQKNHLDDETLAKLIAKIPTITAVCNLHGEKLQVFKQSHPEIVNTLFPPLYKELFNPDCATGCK
Outline: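 Transfect HepG2 with multiple GAL4-UAS reporter transcription units; dose chemicals for 24 h; isolate RNA, reverse-transcribe and PCR-amplify reporter sequences; label, digest and resolve fragments by capillary electrophoresis; fit increases relative to DMSO.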

[15] = target: human RAR-related Orphan Receptor gamma (RORg), RORC (gene 6097) (UniProt P51449); test: ATG_RORg_TRANS: Attagene TRANS-FACTORIAL HepG2 Assay for human RAR-related Orphan Receptor gamma (RORg) (AID 2283011)
Sequence of human RAR-related Orphan Receptor gamma (RORg), RORC (gene 6097) (P51449 whole entry, looked up, the tested form may be a part): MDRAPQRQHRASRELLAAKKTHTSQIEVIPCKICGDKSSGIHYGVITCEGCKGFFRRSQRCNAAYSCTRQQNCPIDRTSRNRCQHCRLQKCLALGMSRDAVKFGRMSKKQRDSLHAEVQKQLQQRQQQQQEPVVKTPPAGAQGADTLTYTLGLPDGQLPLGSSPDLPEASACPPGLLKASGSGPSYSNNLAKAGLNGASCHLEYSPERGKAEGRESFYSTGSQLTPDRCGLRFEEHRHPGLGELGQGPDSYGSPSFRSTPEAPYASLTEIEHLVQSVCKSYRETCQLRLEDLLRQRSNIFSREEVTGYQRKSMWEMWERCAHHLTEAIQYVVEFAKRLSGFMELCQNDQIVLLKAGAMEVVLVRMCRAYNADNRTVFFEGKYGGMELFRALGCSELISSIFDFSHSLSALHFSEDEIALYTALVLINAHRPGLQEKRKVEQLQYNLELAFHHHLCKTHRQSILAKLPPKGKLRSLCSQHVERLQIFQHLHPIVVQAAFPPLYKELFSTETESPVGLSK
Outline: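 Activity is scored as increase in GAL4-UAS reporter mRNA over DMSO, detected by fluorescent RT-PCR and capillary electrophoresis in HepG2 cells transiently expressing a RORg-Gal4 chimera, 24 h after dosing.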

[16] = target: human Thyroid Receptor alpha (THRa1), THRA (gene 7067) (UniProt P10827); test: ATG_THRa1_TRANS: Attagene TRANS-FACTORIAL HepG2 Assay for human Thyroid Receptor alpha (THRa1) (AID 2283014)
Sequence of human Thyroid Receptor alpha (THRa1), THRA (gene 7067) (P10827 whole entry, looked up, the tested form may be a part): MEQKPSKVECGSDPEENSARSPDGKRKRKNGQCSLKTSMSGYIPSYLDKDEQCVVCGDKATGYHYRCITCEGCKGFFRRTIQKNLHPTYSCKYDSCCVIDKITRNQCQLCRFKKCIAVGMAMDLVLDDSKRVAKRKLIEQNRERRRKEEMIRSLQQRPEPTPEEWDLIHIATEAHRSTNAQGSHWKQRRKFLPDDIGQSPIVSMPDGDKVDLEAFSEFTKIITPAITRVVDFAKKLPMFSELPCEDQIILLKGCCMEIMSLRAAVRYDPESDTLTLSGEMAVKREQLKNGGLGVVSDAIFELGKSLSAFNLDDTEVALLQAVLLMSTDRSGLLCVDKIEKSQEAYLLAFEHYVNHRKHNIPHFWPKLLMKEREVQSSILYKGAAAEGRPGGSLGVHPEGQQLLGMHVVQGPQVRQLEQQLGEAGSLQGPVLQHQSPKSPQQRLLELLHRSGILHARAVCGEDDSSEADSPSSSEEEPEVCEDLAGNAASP
Outline: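 First, HepG2 cells receive multiple GAL4-UAS reporter units and the chimeric receptor. They are then dosed for 24 h, after which RNA is reverse-transcribed, amplified, labelled, HpaI-cut and sized by capillary electrophoresis; gain relative to DMSO is scored.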

[17] = target: human Vitamin D Receptor (VDR), VDR (gene 7421) (UniProt P11473); test: ATG_VDR_TRANS: Attagene TRANS-FACTORIAL HepG2 Assay for human Vitamin D Receptor (VDR) (AID 2283022)
Sequence of human Vitamin D Receptor (VDR), VDR (gene 7421) (P11473 whole entry, looked up, the tested form may be a part): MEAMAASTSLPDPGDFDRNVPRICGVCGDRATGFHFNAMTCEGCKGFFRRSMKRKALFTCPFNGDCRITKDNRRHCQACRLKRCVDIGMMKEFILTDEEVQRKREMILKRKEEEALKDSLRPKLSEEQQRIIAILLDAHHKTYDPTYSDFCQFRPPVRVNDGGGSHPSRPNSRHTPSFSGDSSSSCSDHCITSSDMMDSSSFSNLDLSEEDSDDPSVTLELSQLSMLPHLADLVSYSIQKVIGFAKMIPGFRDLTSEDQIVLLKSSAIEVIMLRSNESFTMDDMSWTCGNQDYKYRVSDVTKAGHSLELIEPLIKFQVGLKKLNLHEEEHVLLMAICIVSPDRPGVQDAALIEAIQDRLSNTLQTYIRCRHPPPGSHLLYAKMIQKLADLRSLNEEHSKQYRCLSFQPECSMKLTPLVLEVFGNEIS
Outline: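 Fluorescence of labelled reporter cDNA fragments, resolved by capillary electrophoresis, gives mRNA induction after 24 h treatment of HepG2 cells carrying transfected Gal4-fusion reporter units. Activity is fitted in the positive direction with DMSO as baseline.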

[18] = target: human Retinoic Acid Receptor beta (RARb), RARB (gene 5915) (UniProt P10826); test: ATG_RARb_TRANS: Attagene TRANS-FACTORIAL HepG2 Assay for human Retinoic Acid Receptor beta (AID 2283004)
Outline: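 HepG2, transient MRTU transfection, NR–Gal4 chimera, 24 h treatment; RT-PCR plus CE fluorescence detection of reporter mRNA; gain of signal vs DMSO.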

[19] = target: Retinoic acid receptor alpha (Homo sapiens) (UniProt P10276); test: ATG_RARa_TRANS: Attagene TRANS-FACTORIAL HepG2 Assay for human Retinoic Acid Receptor alpha (RARa) (AID 2283005)
Sequence of Retinoic acid receptor alpha (Homo sapiens) (P10276 whole entry, looked up, the tested form may be a part): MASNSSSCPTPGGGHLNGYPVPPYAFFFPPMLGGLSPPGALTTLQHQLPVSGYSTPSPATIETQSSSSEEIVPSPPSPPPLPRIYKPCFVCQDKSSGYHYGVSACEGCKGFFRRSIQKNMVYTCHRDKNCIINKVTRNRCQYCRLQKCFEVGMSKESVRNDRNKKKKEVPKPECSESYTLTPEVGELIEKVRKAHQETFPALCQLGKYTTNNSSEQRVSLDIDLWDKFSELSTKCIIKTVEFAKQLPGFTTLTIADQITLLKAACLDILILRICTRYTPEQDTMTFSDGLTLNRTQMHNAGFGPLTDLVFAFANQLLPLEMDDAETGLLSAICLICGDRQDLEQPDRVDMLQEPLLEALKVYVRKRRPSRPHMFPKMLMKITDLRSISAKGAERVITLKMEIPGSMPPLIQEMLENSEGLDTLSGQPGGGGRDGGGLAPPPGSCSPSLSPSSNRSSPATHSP
Outline: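 HepG2 cells transiently transfected with multiple reporter units expressing chimeric RARα-GAL4 fusion, with GAL4-UAS-driven reporters. After 24 h compound exposure, reporter mRNA induction quantified by RT-PCR and capillary electrophoresis with fluorescent labeling; gain-of-signal fitted relative to DMSO control.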

[20] = target: human Retinoic Acid Receptor gamma (RARg), RARG (gene 5916) (UniProt P13631); test: ATG_RARg_TRANS: Attagene TRANS-FACTORIAL HepG2 Assay for human Retinoic Acid Receptor gamma (RARg) (AID 2283009)
Sequence of human Retinoic Acid Receptor gamma (RARg), RARG (gene 5916) (P13631 whole entry, looked up, the tested form may be a part): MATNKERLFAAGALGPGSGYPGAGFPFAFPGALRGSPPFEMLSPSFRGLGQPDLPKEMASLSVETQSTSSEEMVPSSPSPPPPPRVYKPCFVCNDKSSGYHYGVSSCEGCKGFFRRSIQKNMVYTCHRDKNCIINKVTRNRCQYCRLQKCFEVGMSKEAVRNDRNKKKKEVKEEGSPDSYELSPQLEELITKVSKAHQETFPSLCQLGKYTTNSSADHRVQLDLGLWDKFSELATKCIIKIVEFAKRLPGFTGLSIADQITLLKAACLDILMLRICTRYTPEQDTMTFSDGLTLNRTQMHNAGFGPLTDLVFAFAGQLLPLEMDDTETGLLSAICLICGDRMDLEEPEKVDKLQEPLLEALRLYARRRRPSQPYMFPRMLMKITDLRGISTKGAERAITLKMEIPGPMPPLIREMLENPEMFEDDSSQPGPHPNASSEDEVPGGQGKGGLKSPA
Outline: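 TRANS format measured activity of exogenous NR-GAL4 fusion (RARg) in transfected HepG2 liver cells after 24 h dosing. Induced reporter RNA was detected by RT-PCR/capillary electrophoresis fluorescence, analysed in the positive direction against DMSO.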

Measured: AC50

Sequence of E-selectin (Homo sapiens) (P16581 whole entry, looked up): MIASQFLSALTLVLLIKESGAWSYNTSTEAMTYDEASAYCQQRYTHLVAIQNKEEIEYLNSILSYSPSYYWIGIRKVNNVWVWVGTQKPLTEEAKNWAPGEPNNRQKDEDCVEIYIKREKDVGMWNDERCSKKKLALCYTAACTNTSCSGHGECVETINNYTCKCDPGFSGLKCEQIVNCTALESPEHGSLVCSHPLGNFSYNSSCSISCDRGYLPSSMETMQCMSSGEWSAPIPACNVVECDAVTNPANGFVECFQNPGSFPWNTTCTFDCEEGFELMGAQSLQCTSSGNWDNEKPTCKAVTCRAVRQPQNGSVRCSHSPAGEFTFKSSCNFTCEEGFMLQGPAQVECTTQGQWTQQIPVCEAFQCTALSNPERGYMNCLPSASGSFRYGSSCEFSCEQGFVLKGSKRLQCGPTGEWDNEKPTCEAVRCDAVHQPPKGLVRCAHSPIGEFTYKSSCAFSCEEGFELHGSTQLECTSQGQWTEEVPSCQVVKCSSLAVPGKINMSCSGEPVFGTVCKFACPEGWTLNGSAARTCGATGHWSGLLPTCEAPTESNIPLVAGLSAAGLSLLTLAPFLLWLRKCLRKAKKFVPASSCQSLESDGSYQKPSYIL

CCCCC(CC)C(=O)O (centres undefined)
not listed: [14] | [15] | [16] | [17] | [18] | [19] | [20]
inactive: all other assays above

O=C1OC2(c3ccccc31)c1cc(I)c(O)c(I)c1Oc1c2cc(I)c(O)c1I
inactive: [2] | [4] | [14] | [15] | [5] | [16] | [12] | [13] | [17]
active: [1] 12 µM | [4] 5.08 µM and 15.4 µM | [7] 5.74 µM | [8] 4.58 µM | [9] 6.03 µM | [10] 4.8 µM | [11] 6.51 µM

CC(O)COc1ccccc1 (centres undefined)
inactive: [18] | [19] | [3] | [4] | [20] | [14] | [15] | [5] | [16]

CCCCC=O
not listed: [3] | [6] | [16] | [18] | [19] | [20]
inactive: all other assays above

C=Cc1ccc(O)c(OC)c1
inactive: [18] | [19] | [20] | [15] | [5] | [6] | [16] | [17]
active: [3] 8.33 µM | [4] 70.3 µM

CC(C)C=O
inactive: [18] | [19] | [3] | [4] | [20] | [14] | [15] | [5] | [16]
active: [6] 100 µM

C=CC(=O)OCCN(CC)CC
inactive: [18] | [19] | [3] | [20] | [15] | [5] | [17]

Cc1cc(Cc2cc(C)cc(C(C)(C)C)c2O)c(O)c(C(C)(C)C)c1
inactive: [18] | [19] | [20] | [17]
active: [3] 12.6 µM | [4] 0.0594 µM

CN(C)CCOC(c1ccccc1)c1ccccc1
active: [10] 0.351 µM
not listed: [3] | [6] | [14] | [15] | [17] | [18] | [19]
inactive: all other assays above

O=C(NO)c1ccccc1
not listed: [3] | [6] | [16] | [18] | [19] | [20]
inactive: all other assays above

c1cnc2c(c1)ccc1cccnc12
inactive: [18] | [19] | [3] | [4] | [20] | [14] | [15] | [5] | [6] | [17]
active: [4] 26.4 µM

CCCCCCCCCCCCCCCC(=O)OC
inactive: [18] | [19] | [3] | [4] | [20] | [16] | [17]

C[N+](C)(CCCNS(=O)(=O)CCC(F)(F)C(F)(F)C(F)(F)C(F)(F)C(F)(F)C(F)(F)F)CC(=O)[O-]
inactive: [18] | [19] | [3] | [20] | [5] | [6] | [16] | [17]
active: [4] 0.00287 µM

CCCCCCCCCCCCCC[n+]1ccccc1
active: [3] 13.6 µM
inactive: [18] | [19] | [4] | [20] | [5] | [16] | [17]

Cc1[nH]nc2c1N=C(c1ccccc1Cl)c1cc([N+](=O)[O-])ccc1N2
active: [2] 0.547 µM | [7] 3.2 µM | [8] 7.77 µM | [10] 10.4 µM | [11] 3.12 µM
not listed: [3] | [15] | [18] | [19] | [20]
inactive: all other assays above

OCC(CO)(CBr)CBr
inactive: [1] | [2] | [5] | [16] | [7] | [8] | [9] | [10] | [11] | [12] | [13]

C=CCOCC(CO)(CO)CO
inactive: [18] | [19] | [3] | [20] | [5] | [17]
active: [4] 15.1 µM

CCOC=O
active: [6] 6.71 µM
inactive: [18] | [4] | [20] | [15] | [5] | [17]

O=C(F)C(F)(F)C(F)(F)C(F)(F)C(F)F
inactive: [18] | [3] | [4] | [5]

Cc1ccc(S(=O)(=O)O)cc1
inactive: [18] | [19] | [4] | [14] | [5] | [6] | [16] | [17]

CC(C)(O)C(=O)c1ccccc1
active: [4] 30 µM
inactive: [18] | [19] | [15] | [5] | [6] | [17]

CC1=CC(=O)c2ccccc2C1=O
inactive: [19] | [3] | [20] | [14] | [5] | [6] | [16]
active: [4] 7.29 µM
